# High-throughput results from PubChem.
# TRHR enhancer-1 – allosteric enhancers of human TRH receptor; P34981; TRHR cells, fluo-8 calcium fluorescence, EC20 TRH enhancement; enhancement, % at 2 µM; actives 0.66% (n = 360,000); AID 493056; in the data active = enhancement above about 30%
# Target sequence (P34981 whole entry, looked up): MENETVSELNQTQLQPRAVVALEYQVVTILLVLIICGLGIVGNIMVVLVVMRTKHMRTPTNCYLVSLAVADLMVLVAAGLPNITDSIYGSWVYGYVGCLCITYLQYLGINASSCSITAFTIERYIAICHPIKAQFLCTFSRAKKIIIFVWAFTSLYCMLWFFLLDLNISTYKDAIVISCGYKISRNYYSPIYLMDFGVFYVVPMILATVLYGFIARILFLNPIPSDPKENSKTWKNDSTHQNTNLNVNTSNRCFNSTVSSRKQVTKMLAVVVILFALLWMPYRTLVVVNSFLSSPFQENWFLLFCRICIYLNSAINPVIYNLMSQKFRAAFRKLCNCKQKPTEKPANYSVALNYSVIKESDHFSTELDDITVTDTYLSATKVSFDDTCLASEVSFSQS
#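 TRHR-expressing cells loaded with fluo-8 calcium dye were read kinetically (ex 480/em 530) during compound addition, then stimulated with an EC20 of TRH (10 nM final). Enhancement of the Gq-mediated intracellular calcium response was scored.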
# Epigenetic reg – derepresses silenced GFP reporter in murine cells | murine LDR cells, GFP reporter derepression, 30 h | Potency, µM (top dose mostly 53.9 µM), actives largely listed as activators | actives 0.2% (n = 280,000) | AID 1865; also: nearly all actives have a fitted effect of over 60% in size
#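 In this reporter-derepression format, murine cells bearing a silenced integrated CMV-GFP locus incubate with test compound (30 h, 37 C), then are washed and imaged; fluorescent objects of 20–120 um count as induced cells.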
# TRHR agonist-1 – TRH receptor (human) agonism; actives 0.18% (n = 360,000); P34981; TRHR cells, calcium flux fluo-8, FDSS agonist mode; activation, % at 2 µM; in the data active = activation above about 30%
#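 In this calcium-flux screen, cells bearing human TRHR are dye-loaded with fluo-8, baselined for 10 cycles, then exposed to library compounds; positive kinetic calcium responses during the agonist phase mark hits, with TRH as control.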
# MBNL1-CUG inh – blocks human MBNL1 binding to CUG repeat RNA | TR-FRET MBNL1-His/biotin-(CUG)12 binding, 665/545 ratio | Potency, µM (highest dose often 57.5 µM), hits mostly inhibitors | actives 0.036% (n = 280,000) | AID 2675; active = well fitted inhibition curve with a large enough effect in the signal ratio, with a control signal flat, not every such curve was filed as active; inconclusive = small, poorly fitted or top-dose-only effect, or effect the other way, or a change in a side signal; inactive = no such curve, though single readings can be large or run the other way; the % refers to the signal ratio
#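 MBNL1-His + Biotin-(CUG)12, cpd titration 92 nM–58 uM; Tb anti-His Ab 0.055 ng/ul, SA-XL665 5 nM (final); 60 min RT; ratiometric 665/545 nm, Ex 340 nm; normalized to buffer and full-complex controls.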
# CBFb-RUNX1 inh – CBF-beta/RUNX1 interaction disruption; 230,000 tested, under 10 active; Potency, µM (highest dose often 59.8 µM), most hits filed as inhibitors; AlphaScreen CBFb-His/RUNX1-biotin binding, biochemical; Q01196+Q13951
#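 Read-out: AlphaScreen. Format: His-CBF-beta with biotinylated RUNX1 (30 nM each) preincubated 20 min, compound 15 min, Ni-chelate plus streptavidin beads 90 min; room temperature throughout.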
# IL2 activator – activators of IL-2. IL-2 activation reporter assay, cell-based qHTS; stimulated with anti-CD3/CD4/CD28 beads; in transgenic mouse T cells. activation, % (series mostly up to about 46 µM). actives 0.065% (n = 360,000). AID 652025; in the data active = activation above about 50%; inconclusive = mostly about 30% to 49%
#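 Unstimulated transgenic mouse T cells; 60-min compound exposure; bead-based TCR/CD4/CD28 stimulation; 18 h culture, 37 degrees C; dual fluorescence (EGFP, DsRed) plate cytometry.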
# TRHR enhancer-2 – human TRH receptor allosteric enhancement confirmation. 970 tested, under 10 active. TRH receptor cell assay, enhancer confirmation qHTS. shares compounds with TRHR enhancer-1. activity change, negative = inhibition, % at 46.1 µM;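 also: compound effect scored on response to added TRH at EC20 of 10 nM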
# TRHR agonist-2 – human TRH receptor agonism confirmation; shares compounds with TRHR enhancer-1; Potency, µM (series often up to 46.1 µM), actives largely listed as activators; TRHR-expressing cells, agonist activation read-out; actives 8% (n = 970); AID 493078; also: nearly all actives have a fitted effect of over 75% in size
# Numbers stand for hits; i = inactive; ? = inconclusive; nt = no result given. Hits are enriched below; roughly 0.88% of the tested compounds scored in any of these assays. Unless noted, calls follow the shape of the dose curve; as a rule, active = well fitted curve in the direction sought with a large enough effect; inconclusive = small, poorly fitted or top-dose-only effect, or another doubt; inactive = no such curve, though single readings can be large; an effect the other way counts as inactive or inconclusive.
SMILES,TRHR enhancer-1,Epigenetic reg,TRHR agonist-1,MBNL1-CUG inh,CBFb-RUNX1 inh,IL2 activator,TRHR enhancer-2,TRHR agonist-2
Cc1csc(NC(=O)c2sc3nc(-c4cccs4)ccc3c2N)n1,i,?,51.2,i,i,i,i,10.3µM
COc1ccc(NC(=O)c2cc(=O)c3ccccc3o2)cn1,i,i,i,?,i,i,nt,nt
COc1ccc2occ(C(=O)c3ccccc3)c2c1,i,i,i,i,?,i,nt,nt
CCCOC(=O)CC1C(=O)NCCN1Cc1cc(OC)cc(OC)c1 (stereo unspecified),i,i,i,i,i,i,nt,nt
COc1cc(/C=C2\CCCc3c2nc2ccccc2c3C(=O)O)cc(Br)c1O,i,nt,i,?,nt,i,nt,nt
Cc1cc(C)cc(-n2c(SCC(N)=O)nc3c([nH]c4ccccc43)c2=O)c1,i,i,i,nt,nt,nt,nt,nt
COc1ccc(CNCc2cccc3ccccc23)cc1,51.9,nt,i,i,nt,i,?,?
CCOC(=O)c1sc2ccccc2c1S(=O)(=O)Nc1ccc(N(C)C)cc1,i,i,i,nt,nt,nt,nt,nt
OCCC1CN(Cc2ccc3nsnc3c2)CCN1CCc1ccccc1 (stereo unspecified),44.7,i,i,?,i,i,i,i
COc1ccnc(Oc2cc(Cl)cc(Cl)c2)c1C#N,i,i,i,i,i,i,nt,nt
CC(=O)Nc1cc(NC(C)=O)c(N=Nc2ccccc2)cc1C,62.9,i,i,?,i,i,i,i
Cc1ccc(-n2nc(C(=O)N3CCN(c4ccc(F)cc4)CC3)c(=O)n(C)c2=O)cc1,i,i,i,nt,nt,nt,nt,nt
COc1ccc(Oc2nccc(OC)c2C#N)cc1,43.4,i,i,i,i,i,i,i
Cc1cccc(Cn2cc(S(=O)(=O)c3cccc(C)c3)c(=O)c3cc(F)c(N4CCOCC4)cc32)c1,i,i,i,nt,nt,nt,nt,nt
CN1C(=CC=C2C=C(I)C(=O)C(I)=C2)C(C)(C)c2ccccc21,i,i,i,?,i,i,nt,nt
COc1cccc2c(=O)c3c(cnn3C)n(C)c12,i,i,i,?,i,i,nt,nt
Cc1ccc(NC(=O)CN2C(=O)C3(SCC(=O)N3c3cccc(Cl)c3)c3ccccc32)cc1C (stereo unspecified),i,i,i,nt,nt,nt,nt,nt
Cc1ccc(/C=N/NC(=O)c2ccccc2OCc2cccc(Br)c2)o1,57.7,i,i,i,i,i,i,i
CCc1ccccc1NC(=O)Cn1nnc(C(=O)NCc2ccco2)c1N,i,i,i,nt,nt,nt,nt,nt
COc1ccc(O)c(C(=O)c2coc(=N)c(C(=O)Nc3ccc(SC(F)F)cc3)c2)c1,i,i,i,?,i,i,i,?
CC1CCN(S(=O)(=O)c2cccc(S(=O)(=O)N3CCOCC3)c2)CC1,i,i,i,i,i,i,nt,nt
CC1C(=O)CC(c2ccccc2)NC1c1ccccc1 (stereo unspecified),44.9,i,i,i,i,i,i,i
CN(C)S(=O)(=O)N1CCN(c2ccccc2Cl)CC1,i,i,i,i,i,i,nt,nt
CC(=O)Oc1c(Sc2ccccc2[N+](=O)[O-])c(C)nn1C(C)(C)C,57.8,i,i,i,i,i,i,?
c1ccc2c(c1)ncn2CCCOc1ccc2c(c1)CCC2,i,i,i,i,i,i,nt,nt
SMILES,TRHR enhancer-1,Epigenetic reg,TRHR agonist-1,MBNL1-CUG inh,CBFb-RUNX1 inh,IL2 activator,TRHR enhancer-2,TRHR agonist-2
O=S(=O)(NCCc1csc2nc(-c3ccc(F)cc3)nn12)c1ccc2c(c1)OCCO2,i,i,i,nt,nt,nt,nt,nt
CCOc1ccc(-c2cc(C(=O)N/N=C/c3ccc(O)c(OC)c3)[nH]n2)cc1,nt,i,nt,nt,nt,nt,nt,nt
CCS(=O)(=O)Nc1cccc(C2=NN(S(C)(=O)=O)C(c3ccccc3)C2)c1 (stereo unspecified),i,?,i,i,i,i,nt,nt
CCn1c(Oc2ccc(F)cc2F)nc2c1c(=O)n(C)c(=O)n2C,i,i,i,nt,nt,nt,nt,nt
CCCCOc1ccc(C(=O)N/C(=C/C=C/c2ccccc2)C(=O)O)cc1,i,i,i,i,i,i,i,i
O=C(NC1CCCCCC1)c1ccc(=O)n(Cc2ccccc2)n1,54.9,i,i,i,i,i,i,i
N#Cc1nc(Nc2ccc(-c3ccccc3)cc2)nc(NC2CCCC2)n1,i,nt,i,nt,nt,nt,nt,nt
N/C(Cn1nnc(-c2ccccc2)n1)=N\O,i,i,i,i,i,i,nt,nt
COc1cccc(NC(=O)CN(c2ccc(C)cc2)S(=O)(=O)c2c(C)nn(C)c2C)c1,i,i,33.4,i,i,i,i,i
Cc1c(C)c2ccc(OCC(=O)NCCCn3ccnc3)cc2oc1=O,43.1,nt,i,i,nt,i,i,i
CN1CCCc2cc3c(C(F)(F)F)cc(=O)oc3nc21,i,i,49.3,i,i,i,i,18.4µM
O=S(=O)(c1cccc(S(=O)(=O)N2CCC(N3CCCCC3)CC2)c1)N1CCOCC1,49.1,i,i,i,i,nt,i,i
CCOc1ccccc1N(CC(=O)N1CCOCC1)S(=O)(=O)c1ccc(SC)cc1,i,i,91.9,i,i,i,i,2.06µM
Cc1cccc2cc3c(N)c(C(=O)N4CCc5ccccc54)sc3nc12,i,?,52.6,nt,i,i,?,18.4µM
CCn1c(CNC(=O)COc2ccc(C(C)C)cc2)nnc1SCC(=O)Nc1cc(F)ccc1C,41.2,i,i,i,i,i,i,i
